Compound activity: PubChem BioAssay, several laboratories
The list is not random: actives were taken first. Their share in the collection is about 2.6%.
TWEAK-Fn14 inh – blocks TWEAK-Fn14 interaction in a reporter cell assay | TWEAK-stimulated Fn14 reporter cells, luciferase luminescence, 8 h | inhibition, % at 10 µM | hit rate 2% among 360,000; in the data active = inhibition above about 50%
LGR2 inh – inhibitors of bursicon-induced Drosophila LGR2 receptor cAMP signaling; hit rate 0.35% among 380,000; HEK293 LGR2, CRE-luciferase, bursicon-stimulated, 4 h; inhibition, % at 9.99 µM;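 active = drop in luminescence signal, shown as inhibition above about 50% in the replicate tests, limit read from the data, passing the limit was not always enough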;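 also: agonist challenge used bursicon conditioned medium at about half maximal strength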
TROY NFkB inh – blocks TROY-dependent signaling in reporter cells. inhibition, % at 10 µM. hit rate 0.98% among 360,000. Q293 LMP1-TROYcd NF-kB luciferase reporter, 4 h;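 active = compounds whose plate-normalised and pattern-corrected inhibition of the luciferase reporter signal at the single screening dose is 50% or more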
LMP1 NFkB inh – inhibitors of Epstein-Barr LMP1-induced NF-kappaB reporter | LMP1-induced NF-kappaB luciferase reporter cells, luminescence | inhibition, % at 12.5 µM | hit rate 0.69% among 350,000; in the data active = inhibition above about 41%;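 also: 0% = neutral control wells and 100% = reference inhibitor control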
EWS-Fli block – inhibitors of EWS/Fli oncoprotein transcriptional activity | A673 NR0B1-luciferase reporter, viability-normalised | inhibition, % at 12.6 µM | hit rate 0.67% among 350,000 | AID 651661;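 active = mean inhibition of at least 50% after viability correction, with every replicate also passing that limit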;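 also: firefly luciferase signal divided by Alamar Blue viability fluorescence both relative to DMSO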
An asterisk follows results filed as active; u = inconclusive; x = not tested or not shown.

SMILES | TWEAK-Fn14 inh | LGR2 inh | TROY NFkB inh | LMP1 NFkB inh | EWS-Fli block
CO[C@H]1CN(C)C(=O)c2ccc(NS(=O)(=O)c3cccc(F)c3)cc2OC[C@@H](C)NC[C@@H]1C | x | 11 | x | x | 0
O=C(O)[C@@H]1[C@H]2C[C@H]3c4[nH]c5ccccc5c4CCN3C[C@@H]2CC[C@@H]1O | -8 | -5 | 12 | 65* | -2
FC(F)(F)c1ccc(Cl)c(Nc2nnc(-c3ccncc3)s2)c1 | -42 | -11 | -4 | x | 7
Cc1ccc(S(=O)(=O)Nc2ccc3c(c2)C(=O)N([C@@H](C)CO)C[C@@H](C)[C@H](CN(C)C(=O)Nc2cccc4ccccc24)OCCCC[C@@H](C)O3)cc1 | x | 3 | x | x | -6
COC(=O)CSc1nc(N2CCCCC2)c2c(c1C#N)CCCC2 | 91* | x | -17 | 1 | x
CCN1C=CC(=C2C(=O)c3ccccc3C2=O)C=C1 | 101* | x | 68* | 90* | x
CCCCC(=O)NC(c1ccc(Cl)cc1)c1ccc2cccnc2c1O (stereo not drawn) | 6 | 48 | 15 | 67* | 37
Cc1ccc(/C=C/C(=O)c2ccccc2O)cc1 | 1 | -54 | -63 | 3 | -91
COc1ccc(Br)cc1/C=C/C(=O)c1ccc(NC(C)=O)cc1 | 84* | 95* | 42 | 4 | u
O=C(O)/C=C/c1cnn(-c2ccccc2)c1 | 67* | 59* | 8 | 12 | 31
Cc1ccc(Cn2c(N)c(S(=O)(=O)c3cccs3)c3nc4ccccc4nc32)cc1 | 46 | x | 63* | 1 | x
Cc1ccc(OCCNC(=O)c2ccc(COc3ccccc3)o2)cc1 | -3 | 13 | 0 | 0 | -9
Cc1cc(-c2ccncc2)n2ncc(-c3ccccc3)c2n1 | 12 | -86 | -24 | x | -19
C[C@@H]1CN([C@@H](C)CO)S(=O)(=O)c2ccc(-c3cccc(C#N)c3)cc2O[C@H]1CN(C)Cc1ccccn1 | x | -17 | x | x | 29
O=S1(=O)N=C(Oc2cccc3ccccc23)c2ccccc21 | 23 | -17 | 58* | 8 | x
CN(Cc1ccccc1F)c1ncnc2sccc12 | 51* | -1 | 20 | 6 | 2
COCC(=O)Nc1ccc2c(c1)[C@@H]1C[C@@H](CC(=O)N[C@@H](C)c3ccccc3)O[C@@H](CO)[C@@H]1O2 | x | -19 | x | x | 6
C[C@H](NC(=O)N(C)C[C@H]1OCc2ccccc2-c2ccccc2C(=O)N([C@@H](C)CO)C[C@@H]1C)c1ccccc1 | x | -7 | x | x | -4
O=C(/C=C/c1ccccc1[N+](=O)[O-])c1ccccc1Br | 10 | u | -12 | -17 | 54*
CCC(=O)OCCNc1cc(Sc2nc3ccccc3[nH]2)c2nonc2c1[N+](=O)[O-] | 54* | 7 | 54* | 10 | x
Cc1ccc(S(=O)(=O)Nc2cccc3c2O[C@H](CN(C)S(=O)(=O)c2ccc(Cl)cc2)[C@H](C)CN([C@@H](C)CO)C3=O)cc1 | x | -11 | x | x | -8
COc1ccc(C(=O)Nc2nnc(SCC(=O)NC3CCCC3)s2)c(OC)c1 | 74* | -42 | -25 | 39 | x
CN(C)CCCn1c(N)c(S(=O)(=O)c2ccccc2)c2nc3ccccc3nc21 | 34 | 19 | -8 | x | 1
O=C(C(Br)=Cc1ccccc1)c1ccccc1 | 93* | 32 | -2 | -28 | 58*
Cc1cccc(NC(=O)c2cc3ccccc3c(=O)o2)n1 | 51* | -28 | -34 | -20 | -60
SMILES | TWEAK-Fn14 inh | LGR2 inh | TROY NFkB inh | LMP1 NFkB inh | EWS-Fli block
c1ccc(CNc2nc(NCc3cccs3)nc3ccsc23)cc1 | 8 | 57* | 61* | x | 12
O=C(N/N=C/c1cccs1)c1n[nH]c2c1CCC2 | 57* | u | 19 | 39 | x
CO[C@H]1CN(C)C(=O)c2ccc(NC(=O)C3CC3)cc2OC[C@H](C)N(CCC(F)(F)F)C[C@H]1C | x | 8 | x | x | 9
COc1cccc(/C=N/NC(=O)c2ccc(=O)n(C)c2)c1OC | 7 | -20 | 5 | 0 | 6
O=C(/C=C/c1ccc2c(c1)OCCCO2)c1ccccc1O | 75* | -14 | 56* | -18 | -35
CC(C)NC(=O)N(C)C[C@H]1Oc2cc(C#CC3CC3)ccc2S(=O)(=O)N([C@H](C)CO)C[C@@H]1C | x | 26 | x | x | -4
CN(C[C@H]1N[C@H](CO)[C@@H]1c1ccc(-c2cccnc2)cc1)C(=O)NC1CCCC1 | x | 18 | x | x | 7
Cn1cccc1CC(=O)NNC(=S)Nc1ccccc1Cl | 8 | -36 | -12 | 58* | -3
Cc1ccc([C@H]2C[C@H](O)[C@@H](n3cc(-c4ccc(F)cc4)nn3)CN2Cc2cccs2)cc1 | 41 | 8 | 19 | 8 | 53*
CNc1c2cccc(C)c2nc2c(C(=O)NCCN(C)C)cccc12 | 1 | 16 | -70 | 91* | 58*
COc1ccc(CN(C(=O)/C=C/C(=O)c2ccc(OC)cc2O)C(C(=O)NC2CCCCC2)c2ccncc2)cc1 (stereo not drawn) | 2 | 13 | 4 | -2 | 17
O=C(/C=C/c1ccccc1)Nc1scc(-c2ccccc2)c1C(=O)O | 52* | -10 | 27 | 0 | -78
N#CC1=C(c2ccccc2)/C(=C/c2ccccc2)OC1=O | 83* | -12 | -6 | 13 | x
NC(=O)c1ccccc1NC(=O)c1ccccc1Cl | -7 | -16 | 4 | 0 | -4
Cc1ccc(N2C(=O)c3ccccc3C2=O)cc1 | -13 | -34 | -59 | 2 | 1
CC(=O)N1CCN(c2ccc(NCc3ccc(C)s3)cc2)CC1 | 6 | x | 4 | 0 | -9
Cc1sc(NC(=O)CCCC(=O)O)c(C(N)=O)c1-c1ccccc1 | 53* | 27 | -4 | 11 | 54*
Cc1cc2nc(-c3ccc(SCc4ccc(C(=O)O)cc4)nc3)[nH]c2cc1C | 22 | -41 | 52* | -45 | -118
CC1(C(=O)Nc2cccc(OC(F)(F)F)c2)Cc2c(-c3cccc(C(F)(F)F)c3)ccnc2O1 (stereo not drawn) | -4 | 9 | -4 | x | 8
Cc1ccc(S(=O)(=O)N2CCN(C(=O)COC(=O)COc3ccc(Cl)cc3)CC2)c(C)c1 | 10 | x | -18 | 58* | 17
O=C1OC(c2ccccc2)(c2ccc3cc(O)ccc3c2)c2ccccc21 (stereo not drawn) | 60* | x | 29 | 6 | 3
